Compounds with a hit are over-represented: about 3.8% of the library has one in this group of screens.
MBNL1 CUG block = inhibitors of human MBNL1 binding to CUG repeat RNA; hit rate 0.036% among 280,000; Q9NR56; Potency, µM (series often up to 57.5 µM), for the others: at the highest dose activity change, negative = inhibition, actives largely listed as inhibitors; TR-FRET MBNL1-His/biotin-(CUG)12 binding, 665/545 ratio; AID 2675; active = well fitted inhibition curve with a large enough effect in the signal ratio, with a control signal flat, not every such curve was filed as active; inconclusive = small, poorly fitted or top-dose-only effect, or effect the other way, or a change in a side signal; inactive = no such curve, though single readings can be large or run the other way; the % refers to the signal ratio; note: potency is the fitted concentration of half-maximal effect; % is set by controls: 0 for no effect and ±100 for the full control effect
Target sequence (Q9NR56 whole entry, looked up): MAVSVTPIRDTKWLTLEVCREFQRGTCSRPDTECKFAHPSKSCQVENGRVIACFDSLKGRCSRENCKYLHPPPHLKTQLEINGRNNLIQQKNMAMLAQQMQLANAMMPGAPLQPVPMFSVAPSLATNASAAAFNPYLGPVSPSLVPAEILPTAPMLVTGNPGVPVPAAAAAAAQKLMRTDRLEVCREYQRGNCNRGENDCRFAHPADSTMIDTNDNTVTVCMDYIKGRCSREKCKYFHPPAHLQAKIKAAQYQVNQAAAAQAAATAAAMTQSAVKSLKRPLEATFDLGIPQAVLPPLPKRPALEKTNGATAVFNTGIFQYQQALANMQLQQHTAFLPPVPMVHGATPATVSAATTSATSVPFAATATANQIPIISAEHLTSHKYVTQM
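Compound titration spanned 92 nM–58 uM against the MBNL1-His/biotin-(CUG)12 complex. After 60 min at room temperature with 5 nM streptavidin-XL665 and 0.055 ng/ul terbium anti-His, ratiometric 665/545 nm emission (Ex 340 nm) normalized to controls.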
PLK1 PBD inh = blocks phosphopeptide binding to human PLK1 polo-box domain | P53350 | Plk1 PBD binding of FITC phosphopeptide, fluorescence polarization | Potency, µM, inactives show max response, negative = inhibition, hits mostly inhibitors | hit rate 2.8% among 360,000 | AID 720504; note: potency is the fitted concentration of half-maximal effect; series mostly up to about 57 µM; % is set by controls: 0 for no effect and ±100 for the full control effect; nearly all actives have a fitted effect of over 65% in size
KCNH2 WT inh = KCNH2 (human, wildtype) channel inhibition | Q12809 | U2OS, BacMam KCNH2, thallium flux FluxOr; active compounds read low | activity change, % at 1.84 µM | hit rate 0.37% among 340,000;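 active = maximum activity change below -70%; inconclusive = maximum activity change between -70% and -50%; inactive = maximum activity change above -50%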; note: % is set by controls: 0 for no effect and ±100 for the full control effect
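U2OS cells transduced with wild-type KCNH2 virus are loaded with FluxOr dye for 45 min, and thallium flux is measured in kinetic reads before and after stimulation buffer. Rate constants are normalized to DMSO controls.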
CBFb RUNX1 block = blocks binding between human CBF-beta and RUNX1; Q01196+Q13951; AlphaScreen CBFb-His/RUNX1-biotin binding, biochemical; Potency, µM (highest dose often 59.8 µM), for the others: top-dose activity, negative = inhibition, usual class: inhibitors; 230,000 tested, under 10 active; AID 1477; note: % of control where 0% means no effect
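Interaction loss through any mechanism counts as activity. Pre-formed complex of His-CBF-beta and biotin-RUNX1 (30 nM apiece) is incubated with compound 15 min, then with 50 ng nickel and 50 ng streptavidin beads for 90 min before AlphaScreen detection.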
KCNH2 3.1 inh = KCNH2 3.1 (human) potassium channel inhibition | activity change, % (tested at about 1.8 µM) | U2OS KCNH2 3.1, thallium flux FluxOr; active compounds read low | hit rate 0.95% among 340,000;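 active = maximum activity change below -70%; inconclusive = maximum activity change from -70% to -50%; inactive = maximum activity change above -50%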;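 note: thallium influx rate constant from kinetic fluorescence after stimulation buffer; % is set by controls: 0 for no effect and ±100 for the full control effect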
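Normalized rate constant (relative to positive and negative DMSO controls) derived from a 2 min kinetic fluorescence read after stimulation; U2OS cells expressing the 3.1 isoform via virus at 1.77 x 10^8 /mL.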
VDR inh = vitamin D3 receptor (human) inhibition | P11473 | VDR-SRC2-3 peptide fluorescence polarization, 2 h | Potency, µM, for the others: max response, negative = inhibition, actives largely listed as inhibitors | hit rate 0.93% among 400,000; note: potency is the fitted concentration of half-maximal effect; % is set by controls: 0 for no effect and ±100 for the full control effect
Target sequence (P11473 whole entry, looked up): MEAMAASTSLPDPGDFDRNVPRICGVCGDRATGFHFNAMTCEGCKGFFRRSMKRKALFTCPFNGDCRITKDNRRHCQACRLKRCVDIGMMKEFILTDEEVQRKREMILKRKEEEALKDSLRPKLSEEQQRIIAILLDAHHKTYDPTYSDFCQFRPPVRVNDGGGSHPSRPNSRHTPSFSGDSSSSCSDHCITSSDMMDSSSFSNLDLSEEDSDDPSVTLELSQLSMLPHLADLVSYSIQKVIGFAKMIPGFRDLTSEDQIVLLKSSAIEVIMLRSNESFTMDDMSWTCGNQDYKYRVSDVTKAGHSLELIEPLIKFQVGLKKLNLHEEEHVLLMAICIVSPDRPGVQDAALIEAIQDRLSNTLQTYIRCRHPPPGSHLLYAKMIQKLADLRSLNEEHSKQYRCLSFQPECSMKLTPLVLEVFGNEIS
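Signal is fluorescence polarization, reporting how far test compounds block the interaction of VDR with the SRC2-3 coregulator peptide after a 2 h room-temperature incubation.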
Numbers without * were called inactive; ? = inconclusive; . = no result given; [ ] = dose if it differs, or a comment. Unless noted, calls come from the whole dose curve; as a rule, active = well fitted curve in the direction sought with a large enough effect; inconclusive = small, poorly fitted or top-dose-only effect, or another doubt; inactive = no such curve, though single readings can be large; an effect the other way counts as inactive or inconclusive.

SMILES	MBNL1 CUG block	PLK1 PBD inh	KCNH2 WT inh	CBFb RUNX1 block	KCNH2 3.1 inh	VDR inh
Cn1c(=O)n(C)c2cc(/C=N/NC(=O)c3ccc(Cl)cc3)ccc21	8.8%	29.9µM*	-7.1	-0.1%	11.1	?
Cc1cc(-c2nn3c(-c4ccccc4)nnc3s2)c2ccccc2n1	?	11.9µM*	-10.1	9.3%	-5.4	?
Cc1cc(C)n(C(C)CC(=O)Nc2ccc(C)c(N(C)C)c2)n1 (centres undefined)	.	.	.	.	.	15.8%
O=C(COc1ccc(F)cc1)Nc1nnc(S(=O)(=O)N2CCc3ccccc32)s1	.	.	.	.	.	-7.4%
CCOc1ccc(N(CC(=O)N/N=C/c2ccccn2)S(=O)(=O)c2ccc(Cl)cc2)cc1	-1.7%	-2.0%	-4.4	.	-81.1*	-4.8%
COc1ccc(CNc2cc(-c3cccnc3)ncn2)c(OC)c1	.	.	.	.	.	31.6µM*
CCCCN1CC(c2nc3ccccc3n2CCCCOc2cccc(C)c2C)CC1=O (centres undefined)	.	.	.	.	.	6.5%
CCCn1c2ccccc2c2cnn(CC(=O)NCCCN(Cc3ccccc3)C(C)C)c(=O)c21	.	.	.	.	.	1.3%
Cc1ccc(S(=O)(=O)N(C)C)cc1NC(=O)COC(=O)Cc1ccc(Br)cc1	-6.3%	18.9µM*	5.9	16.9%	-15.7	?
CC[C@]12c3[nH]c4cc(CCC(=O)N(C)C)ccc4c3CCN1C(=O)[C@@H](CC(=O)NCCCOC)C[C@@H]2C(=O)N1CCN(C(=O)C2CC2)CC1	.	21.2µM*	10.8	.	8.9	?
OC(COCc1ccc(Cl)cc1)CN1CCN(CC(O)COCc2ccc(Cl)cc2)CC1 (centres undefined)	-18.8%	-3.7%	1.9	14.2%	-88.4*	5.0%
Cc1oc(-c2ccc(Cl)cc2)nc1CN1CCC(C(=O)N2CCc3ccccc3C2)CC1	-7.6%	-8.9%	?	6.0%	-78.2*	-4.8%
CC(C)C(c1nnnn1Cc1cccs1)N1CCN(C(=O)c2ccco2)CC1 (centres undefined)	6.7%	18.9µM*	-0.5	5.4%	-14.2	-9.1%
O=C(Nc1ccn(CCCN2CCN(c3ncccn3)CC2)c(=O)n1)OCc1ccccc1	.	1.2%	-73.7*	.	-2.4	.
O=C(CNC(=O)c1ccc(N2C(=O)c3ccccc3C2=O)cc1)OCC(=O)c1cccc2ccccc12	-11.3%	-3.0%	29.5	7.3%	5.0	-26.2%
O=C(O)c1ccc(N2C(=O)CC(SC(=NCc3ccc4c(c3)OCO4)Nc3ccccc3)C2=O)cc1 (centres undefined)	-3.0%	53.2µM*	8.4	-9.0%	-14.1	-19.3%
CCOc1ccc(NC(=O)c2ccc3c(=O)n4nc(Nc5ccccc5C)sc4nc3c2)cc1	.	.	.	.	.	-4.5%
COc1cccc(C2CNC3(CCCC(C)C3)c3[nH]c4ccccc4c32)c1OC (centres undefined)	-16.2%	-21.0%	-3.2	.	-31.4	2.3%
C=CCn1cccc(C(=O)Nc2ccc(Cl)cc2)c1=O	3.1%	-1.3%	.	.	-1.1	20.8%
N#CC1=C(N)Oc2n[nH]c(-c3cccs3)c2C1c1cccs1 (centres undefined)	-7.3%	23.8µM*	-26.0	-1.8%	8.3	7.0%
CN(C)S(=O)(=O)c1ccc2c(c1)C(=O)c1cc(S(=O)(=O)N(C)C)ccc1CC2	.	.	.	.	.	14.7%
CCCCC(=O)NNC(=S)NC(=O)c1cccc([N+](=O)[O-])c1	?	?	3.0	-11.5%	-22.2	?
CC[C@H](C)[C@H](NC(=O)[C@H](Cc1ccc(O)cc1)NC(=O)[C@H](Cc1cnc[nH]1)NC(=O)[C@H](CCCNC(=N)N)NC(=O)[C@H](CC(C)C)NC(=O)[C@H](C)NC(=O)[C@H](CO)NC(=O)[C@H](Cc1ccc(O)cc1)NC(=O)[C@H](Cc1ccc(O)cc1)NC(=O)[C@H](CCCNC(=N)N)NC(=O)[C@H](C)NC(=O)[C@H](CCSC)NC(=O)[C@H](CC(=O)O)NC(=O)[C@H](CCC(=O)O)NC(=O)[C@H](C)NC(=O)[C@@H]1CCCN1C(=O)[C@H](C)NC(=O)[C@H](CC(=O)O)NC(=O)[C@H](CCC(=O)O)NC(=O)CNC(=O)[C@@H]1CCCN1C(=O)[C@H](CC(N)=O)NC(=O)[C@H](CC(=O)O)NC(=O)[C@@H]1CCCN1C(=O)[C@H](CCCCN)NC(=O)[C@H](CO)NC(=O)[C@@H]1CCCN1C(=O)[C@@H](N)Cc1ccc(O)cc1)C(=O)N[C@@H](CC(N)=O)C(=O)N[C@@H](CC(C)C)C(=O)N[C@H](C(=O)N[C@H](C(=O)N[C@@H](CCCNC(=N)N)C(=O)N[C@@H](CCC(N)=O)C(=O)N[C@@H](CCCNC(=N)N)C(=O)N[C@@H](Cc1ccc(O)cc1)C(N)=O)[C@@H](C)O)[C@@H](C)CC	.	.	.	8.1%	.	-3.3%
O=S(=O)(c1cccc(F)c1)N1CCN(c2nc(-c3cccs3)nc3ccccc23)CC1	.	.	.	.	.	-14.7%
Cc1ccc(CN2CCSc3ccc(C(=O)N4CCN(c5cc(C)ccc5C)CC4)cc32)cc1	.	.	.	.	.	-3.4%
SMILES	MBNL1 CUG block	PLK1 PBD inh	KCNH2 WT inh	CBFb RUNX1 block	KCNH2 3.1 inh	VDR inh
Cc1ccc(NC(=O)CN2C(=O)COc3ccc(S(=O)(=O)N4CCCCCC4)cc32)cc1Cl	.	.	.	.	.	0.0%
COc1ccc2c(c1)cc1c(=O)n(CC(=O)NCCc3ccccc3)nc(C)n12	.	.	.	.	.	-1.1%
CS(=O)(=O)Nc1cccc(-c2ccc3ncnc(NCCN4CCOCC4)c3c2)c1	.	.	.	.	.	-6.8%
Cc1cccc(C(=O)NCc2cn3cccc(C)c3n2)c1	.	.	.	.	.	9.9%
N#Cc1c(N(CC(=O)O)CC(=O)O)sc(C(=O)O)c1CC(=O)O	.	.	.	.	.	3.2%
Cc1cccc(CN2CCC(C(=O)Nc3cccc(-c4cscn4)c3)CC2)n1	-2.3%	-8.2%	28.9	.	8.6	-2.4%
CCNc1nc(NC(C)C)nc(Oc2ccc(/C=N/O)cc2)n1	-2.0%	4.74µM*	0.5	2.7%	2.0	-17.6%
C=CCOC(=O)C(C#N)c1nc2ccccc2nc1N1CCN(Cc2ccc3c(c2)OCO3)CC1 (centres undefined)	6.3%	2.7%	-110.9*	-17.5%	-103.3*	20.8%
COc1ccc2c(c1)OC[C@H]1c3cc4c(cc3O[C@@H]21)OCO4	.	.	.	?	.	-3.1%
COC(=O)c1ccccc1NC(=O)c1ccc2nc(Cc3ccccc3)oc2c1	.	.	.	.	.	4.1%
COc1cc(OC)c(NC(=O)c2ccc(-n3cnc4cccnc43)cc2)cc1Cl	.	.	.	.	.	17.0%
c1ccc2c(c1)CCNC2c1ccncc1 (centres undefined)	-2.0%	-9.7%	-2.6	8.3%	-7.0	-3.9%
C=CCCCCCCCCc1nc(SCC(=O)O)n[nH]1	-15.4%	-7.3%	2.5	2.3%	-8.1	2.8%
CCc1ccc(CNc2ccc3c(c2)ncn3C(C)(C)C)cc1	5.6%	-6.7%	.	.	.	11.9%
CNCCCCCCCCSc1nc(C(C)C)ccc1C(=O)c1cccs1	.	.	.	-0.8%[21.7 µM]	.	?
Cc1ccc(N2CCN(C(=S)c3ccc(-c4cccc([N+](=O)[O-])c4)o3)CC2)cc1	?	29.9µM*	3.3	-3.0%	5.0	?
c1ccc(-c2cccc(N3CCCC4(CCNCC4)C3)c2)cc1	.	.	.	.	.	50.1µM*
Cc1nn2c(=O)cc(COC(=O)c3ccc(NC(=O)c4cccs4)cc3)nc2s1	.	.	.	.	.	-8.9%
COc1ccc(C(=O)N2CCN(CCNC(=O)C(=O)Nc3ccc(Br)cc3)CC2)cc1	-4.2%	1.0%	20.2	.	-104.5*	3.1%
c1ccc(-c2cc3ccccc3[nH]2)cc1	-3.0%	-5.5%	-29.9	.	-6.8	-18.6%
O=C(c1ccncc1)N1N=C(c2ccc(Br)cc2)CC1c1ccccc1O (centres undefined)	-1.0%	1.4%	-9.6	.	-14.4	-0.4%
COC(=O)N1C(=O)[C@](c2ccc(Cl)cc2)(C(C)C)N1C(=O)OC	-7.1%	23.8µM*	1.0	.	-3.6	?
O=C(N/N=C/c1cn(Cc2cccc(F)c2)c2ccccc12)c1cc(O)cc(O)c1	-13.0%	18.9µM*	30.1	.	-15.0	34.2%
CC(=O)NCCC(=O)Nc1cc(S(=O)(=O)N2CCCCC2)ccc1Oc1ccccc1	-8.6%	-7.6%	-70.7*	.	-16.8	-0.4%
COc1ccc2c(c1)CCCC(Br)C2=O (centres undefined)	.	10.6µM*	16.8	.	.	?
